The whole screen tested about 640,000 compounds, of which about 9,300 (1.5%) were called active. The entries come from a sample that favours actives as a whole. Values without a mark were called inactive. Rule as the data show it: active = inhibition above about 32%; inactive = the rest.
Assay: TEAD-YAP interaction inhibition, primary screen, TEAD-YAP interaction inhibitor project, luminescence, HEK-TIYL cells (AID 1259422);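 also: 0% = median of test compound wells and 100% = reference inhibitor wells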
Conditions: TEAD-Gal4/YAP UAS-luciferase luminescence, at 9.12 µM, active compounds read high

SMILES | inhibition
Cc1ccc(-c2cncc(-c3cc(NCc4ccco4)nc(C)n3)c2)cc1 | -4.33%
O=C(Cc1cccc2ccccc12)N/N=C/c1cccnc1 | 3.15%
O=C(Nc1ccc(Cl)c(S(=O)(=O)c2ccc(Cl)cc2)c1)c1cc(Br)cc(Br)c1O | -6.46%
COc1cc(C(=O)NCc2n[nH]c(=S)n2-c2ccccc2)cc(OC)c1OC | 3.36%
C/C(=N\NC(=O)Cc1cccn1C)c1ccc(O)cc1 | -12.8%
O=C(CSCc1cc2cccc3c2n(c1=O)CCC3)NCc1ccncc1 | 8.05%
Cc1cc2c(cc1C)NC(c1cccc3ccccc13)C1=C(CC(C)(C)CC1=O)N2 (stereo unspecified) | -9.75%
Nc1nc(N)c2ncn(C3OC(CO)C(O)C3O)c2n1 (stereo unspecified) | -3.32%
NC(=O)CN(c1cc(C(F)(F)F)ccc1Cl)S(=O)(=O)c1ccccc1 | -1.66%
Oc1ccc(-c2nc(-c3ccccc3Cl)no2)cc1 | 64.7% (active)
CCOC(=O)c1ccc(CN(Cc2ccc(Br)cc2)S(=O)(=O)c2cc(Cl)cc(Cl)c2)cc1 | 11.6%
COc1ccccc1-n1nnc(C(=O)NC2CCCc3ccccc32)c1N (stereo unspecified) | 45.5% (active)
N#C/C=C(/CC(O)(c1nc2ccccc2s1)C(F)(F)F)N1CCCC1 (stereo unspecified) | 2.12%
NC(=O)c1c(NC(=O)c2ccc(Br)o2)sc2c1CCCC2 | 3.19%
CC(Cl)/C(O)=C(\C#N)c1nc2ccccc2[nH]1 (stereo unspecified) | -6.03%
C/C(=N\NC(=O)c1ccccc1I)c1ccc(O)cc1 | -8.63%
NC1=NC(=Nc2cc(Cl)cc(Cl)c2)c2ccccc21 | -2.03%
CC(=O)Oc1cc(C(=O)Nc2cccc(C#N)c2)cc(C(=O)Nc2cccc(C#N)c2)c1 | -1.56%
Cc1c(C(=O)N/N=C/c2cccc([N+](=O)[O-])c2)nnn1-c1nonc1N | -6.33%
Cc1nc(-c2cncc(-c3ccc(F)cc3)c2)cc(=O)[nH]1 | 5.59%
Cc1ccc(CCNC(=O)CCCNS(=O)(=O)c2ccc3c(c2)CCC(=O)N3)cc1 | 1.68%

SMILES | inhibition
c1ccc(Nc2nc(Nc3ccc(N4CCOCC4)cc3)nc3nc[nH]c23)cc1 | 24.1%
O=C(NCCc1ccc(Cl)cc1)c1ccc2c(=O)n(CCc3ccccc3)c(=S)[nH]c2c1 | 6.42%
O=c1onc(-c2cccs2)n1Cc1ccccc1 | 4.82%
COc1ccc(N=C2SC(C(=O)NCCc3ccccc3)CC(=O)N2CCc2ccc(OC)c(OC)c2)cc1 (stereo unspecified) | 7.83%
CCOC(=O)c1ccc2nc(C34CC5CC(CC(C5)C3)C4)ccc2c1 | 46.2% (active)
COc1ccc2c(c1)CC(C(=O)Nc1ccc(-c3ccncc3)cc1OC(C)CN(C)C)CO2 (stereo unspecified) | -0.11%
C=CCn1c(SCC(=O)c2ccc(OC)c(C)c2)nnc1-c1ccncc1 | 4.75%
CCCOc1ccc(/C(O)=C2/C(=O)C(=O)N(CCN(C)C)C2c2ccc(Cl)cc2)cc1C (stereo unspecified) | 4.59%
COc1ccc(C[C@@H]2NC(=O)[C@@H]3C[C@H](NCc4cnn(-c5ccccc5F)c4)CN3C2=O)cc1 | 10.7%
O=c1c(Cl)c(Cl)cnn1-c1nc2ccccc2[nH]1 | 56.5% (active)
CCOc1cc(C2C=C(c3cccc([N+](=O)[O-])c3)Nc3ncnn32)ccc1OC(F)F (stereo unspecified) | -5.43%
Cc1cnc(Nc2ccc3ncccc3c2)nc1Nc1ccccc1 | 29.6%
CCOc1ccccc1C(=O)NCc1ccc2c(c1)cc(C)n2C | 51.1% (active)
CCOc1cc(Br)c([N+](=O)[O-])cc1OCC | -4.81%
O=C(Oc1cccc(NC(=O)c2ccccc2Cl)c1)c1ccc(Br)c(S(=O)(=O)N2CCCCC2)c1 | 41.8% (active)
Cc1ccc(C2SCC(=O)N2c2ccccc2)cc1 (stereo unspecified) | -20.1%
O=C(C(Cc1ccccc1)NS(=O)(=O)c1cccs1)N1CCc2ccccc21 (stereo unspecified) | 7.02%
CCC/C=N/NC(=O)c1cc(OC)c(OC)c(OC)c1 | 59.2% (active)
CC(=O)c1c(C)oc2c1cc(NS(=O)(=O)c1cccc3cccnc13)c1ccccc12 | -0.78%
Cc1nnc(NC(=O)CSc2nc(C(C)C)ccc2C#N)s1 | 62.8% (active)
COc1ccc(-c2nc3ncnc(Nc4ccccc4)c3[nH]2)cc1 | 0.52%

SMILES | inhibition
COc1cc(/C=N/N=C2/NC(=O)CS2)ccc1OC(=O)c1ccccc1C | 3.4%
c1ccc(-n2cnc3c(NCCN4CCOCC4)nc(Nc4ccc(-n5ccnc5)cc4)nc32)cc1 | 61.3% (active)
CC(C)(C)c1nc2ccccc2c2nn(CC(=O)N3CCNC(=O)C3(C)C)c(=O)n12 | -10.6%
COCCNC(=O)/C(C#N)=C/c1ccc(N2CCOCC2)cc1 | -20.6%
Cc1cc(C)cc(OCC(=O)Nc2sc3c(c2C(N)=O)CCCC3)c1 | -1.21%
COc1ccc(-c2noc(CCC(=O)N(C)C)n2)cc1 | -26.2%
N#Cc1ccccc1OCCCCn1cnc2ccccc21 | 35% (active)
CCN(C(=O)C1CCC1)c1nnc(-c2ccc(OC)cc2)s1 | -89.3%
COc1ccc(C(c2sc3ncnn3c2O)N2CC(C)OC(C)C2)cc1 (stereo unspecified) | 10.7%
COc1cc(OC)c(OC)cc1CN1CCN(c2ccccc2F)CC1 | 2.95%
Cc1ccc(OCc2nn3c(Cn4cnc5ccccc54)nnc3s2)cc1 | 32.3% (active)
Fc1cc(-c2nc(Nc3ccc(CN4CCOCC4)cc3)ncc2F)cc(N2CCOCC2)c1 | 74.6% (active)
CCOC(=O)C1CCN(Cc2cccc([N+](=O)[O-])c2)CC1 | -8.78%
CN(C)c1ccc(C=NCC(O)CN=Cc2ccc(N(C)C)cc2)cc1 (stereo unspecified) | 3.49%
COc1cccc(Nc2nnc(Cc3ccc(Cl)cc3)c(=O)[nH]2)c1 | 7.31%
CCOc1ccc(-n2cc(-c3ccccc3)c3c(N4CCCC(C)C4)ncnc32)cc1 (stereo unspecified) | -7.09%
Cc1cc(C)nc(/N=C(\N)Nc2cccc(C(F)(F)F)c2)n1 | 36.7% (active)
O=C(Nc1nc(-c2ccc(F)cc2)cs1)c1cc([N+](=O)[O-])ccc1Cl | 42% (active)
COc1ccc(-c2c(Nc3cccc(C)c3)c(=O)c2=O)cc1 | 4.83%
